The supplement of paper PMC10646978
± gives the standard deviation.

Legend:
Conditions in all cases: modulator concentration 10 µM
[1] = system: RAW-Dual (murine macrophage reporter line); experiment: NF-kB reporter (SEAP) activity fold change vs agonist alone; higher = enhanced NF-kB activity
Outline: (§1)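 RAW-Dual murine macrophage reporter cells were seeded at 50 000 per well in 384-well plates and pre-incubated 1 hour at 37 °C with compound pin-transferred to 10 μM final. After 1 hour, a PRR agonist was added and cells incubated overnight. Supernatant NF-κB (SEAP, QUANTI-Blue, 620 nm absorbance) and IRF (Lucia luciferase, QUANTI-Luc, luminescence) signals were divided by the mean agonist-only control on the same plate to give fold change. Two replicate plates were averaged, with errors by propagation.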

[2] = system: RAW-Dual (murine macrophage reporter line); experiment: IRF reporter (Lucia luciferase) activity fold change vs agonist alone; higher = enhanced IRF activity
Outline: as §1

[3] = system: RAW-Dual (murine macrophage reporter line); experiment: viability score (confluency relative to resting cells, overnight) (fraction); higher = more viable, active = viable (0.7 or more)
Outline: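 RAW-Dual macrophages in 384-well plates were incubated overnight with compound, final concentration 10 μM. Confluency images from IncuCyte were processed in IncuCyte software into two masks covering all imaged wells. The viability score is each well's confluency relative to resting cells, and a compound met the cutoff when both masks exceeded 70% of resting cells.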

[4] = agonist: CpG ODN 1826 0.5 ug/mL

With `CC(C)=CCOc1c2occc2cc2ccc(=O)oc12` the NF-kB reporter [1, 4] was 1.13 ± 0.27, the NF-kB reporter ([1]; agonist: LPS 0.1 ug/mL) was 0.823 ± 0.064 and the NF-kB reporter ([1]; agonist: MPLA […]) was 0.957 ± 0.088. The IRF reporter ([2]; agonist: 3'3'-cGAMP 10 ug/mL) was 1.09 ± 0.047, the IRF reporter ([2]; agonist: LPS 0.1 ug/mL) was 1.47 ± 0.17 and the IRF reporter ([2]; agonist: MPLA […]) was 1.58 ± 0.21. For the same molecule, the viability score [3] was 0.95 (active).

`O=c1[nH]c2ccccc2n1CCCN1CCC(n2c(=O)[nH]c3cc(Cl)ccc32)CC1` gave an NF-kB reporter [1, 4] of 0.114 ± 0.018, an NF-kB reporter ([1]; agonist: LPS 0.1 ug/mL) of 1.14 ± 0.082 and an NF-kB reporter ([1]; agonist: MPLA […]) of 0.973 ± 0.074. For the same molecule, the IRF reporter ([2]; agonist: 3'3'-cGAMP 10 ug/mL) was 0.865 ± 0.026, the IRF reporter ([2]; agonist: LPS 0.1 ug/mL) was 1.31 ± 0.14 and the IRF reporter ([2]; agonist: MPLA […]) was 1.12 ± 0.092. For the same molecule, the viability score [3] was 0.981 (active).

Molecule `Nc1nc(N)nc(NC2CC2)n1` has an NF-kB reporter [1, 4] of 1.47 ± 0.063, an NF-kB reporter ([1]; agonist: LPS 0.1 ug/mL) of 1.15 ± 0.1 and an NF-kB reporter ([1]; agonist: MPLA […]) of 1.67 ± 0.39. It also gave an IRF reporter ([2]; agonist: 3'3'-cGAMP 10 ug/mL) of 0.614 ± 0.064, an IRF reporter ([2]; agonist: LPS 0.1 ug/mL) of 0.992 ± 0.24 and an IRF reporter ([2]; agonist: MPLA […]) of 0.892 ± 0.33. For the same molecule, the viability score [3] was 0.987 (active).

For `ClC(Cl)=C(c1ccc(Cl)cc1)c1ccc(Cl)cc1`, the NF-kB reporter [1, 4] was 1.14 ± 0.36, the NF-kB reporter ([1]; agonist: LPS 0.1 ug/mL) was 1.03 ± 0.068 and the NF-kB reporter ([1]; agonist: MPLA […]) was 1.07 ± 0.11. For the same molecule, the IRF reporter ([2]; agonist: 3'3'-cGAMP 10 ug/mL) was 0.961 ± 0.055, the IRF reporter ([2]; agonist: LPS 0.1 ug/mL) was 1.12 ± 0.12 and the IRF reporter ([2]; agonist: MPLA […]) was 1.25 ± 0.12. The viability score [3] was 0.714 (active).

Work on `CCC1(c2c[nH]cn2)Cc2ccccc2C1.Cl` yielded an NF-kB reporter [1, 4] of 0.752 ± 0.1, an NF-kB reporter ([1]; agonist: LPS 0.1 ug/mL) of 1.11 ± 0.082 and an NF-kB reporter ([1]; agonist: MPLA […]) of 0.863 ± 0.05. It also gave an IRF reporter ([2]; agonist: 3'3'-cGAMP 10 ug/mL) of 1 ± 0.05, an IRF reporter ([2]; agonist: LPS 0.1 ug/mL) of 1.25 ± 0.11 and an IRF reporter ([2]; agonist: MPLA […]) of 1.07 ± 0.081. For the same molecule, the viability score [3] was 0.976 (active).

`CC(C(O)c1ccccc1)N(C)C` (stereo unspecified) showed an NF-kB reporter [1, 4] of 0.96 ± 0.084, an NF-kB reporter ([1]; agonist: LPS 0.1 ug/mL) of 0.883 ± 0.065 and an NF-kB reporter ([1]; agonist: MPLA […]) of 0.955 ± 0.091. The IRF reporter ([2]; agonist: 3'3'-cGAMP 10 ug/mL) was 0.995 ± 0.031, the IRF reporter ([2]; agonist: LPS 0.1 ug/mL) was 1.26 ± 0.12 and the IRF reporter ([2]; agonist: MPLA […]) was 1.3 ± 0.19. The viability score [3] was 1 (active).

In the case of `O=C1NC(=O)C(=Cc2cc(Br)ccc2OCc2ccc(Cl)cc2Cl)C(=O)N1`, the NF-kB reporter [1, 4] is reported as 0.887 ± 0.05, the NF-kB reporter ([1]; agonist: LPS 0.1 ug/mL) is reported as 0.945 ± 0.071 and the NF-kB reporter ([1]; agonist: MPLA […]) is reported as 0.794 ± 0.058. For the same molecule, the IRF reporter ([2]; agonist: 3'3'-cGAMP 10 ug/mL) was 0.949 ± 0.033, the IRF reporter ([2]; agonist: LPS 0.1 ug/mL) was 0.751 ± 0.11 and the IRF reporter ([2]; agonist: MPLA […]) was 0.822 ± 0.16. For the same molecule, the viability score [3] was 0.991 (active).

Work on `CCOC(=O)Nc1ccc(NCc2ccc(F)cc2)cc1N` yielded an NF-kB reporter [1, 4] of 0.882 ± 0.039, an NF-kB reporter ([1]; agonist: LPS 0.1 ug/mL) of 1.09 ± 0.086 and an NF-kB reporter ([1]; agonist: MPLA […]) of 0.936 ± 0.051. For the same molecule, the IRF reporter ([2]; agonist: 3'3'-cGAMP 10 ug/mL) was 0.893 ± 0.044, the IRF reporter ([2]; agonist: LPS 0.1 ug/mL) was 1.2 ± 0.33 and the IRF reporter ([2]; agonist: MPLA […]) was 1.33 ± 0.51. For the same molecule, the viability score [3] was 1.01 (active).

`COC(=O)COc1ccc(C=C2C(=O)NC(=S)N(c3cccc(Cl)c3Cl)C2=O)cc1OC` gave an NF-kB reporter [1, 4] of 0.959 ± 0.09, an NF-kB reporter ([1]; agonist: LPS 0.1 ug/mL) of 1.04 ± 0.086 and an NF-kB reporter ([1]; agonist: MPLA […]) of 0.932 ± 0.063. The IRF reporter ([2]; agonist: 3'3'-cGAMP 10 ug/mL) was 0.909 ± 0.048, the IRF reporter ([2]; agonist: LPS 0.1 ug/mL) was 1.35 ± 0.12 and the IRF reporter ([2]; agonist: MPLA […]) was 1.14 ± 0.12. The viability score [3] was 1.01 (active).

With `CC1=C(O)C(=O)C=C2C1=CC=C1C2(C)CCC2(C)C3CC(C)(C(=O)O)CCC3(C)CCC12C` (stereo unspecified) the NF-kB reporter [1, 4] was 0.062 ± 0.0049, the NF-kB reporter ([1]; agonist: LPS 0.1 ug/mL) was 0.048 ± 0.0035 and the NF-kB reporter ([1]; agonist: MPLA […]) was 0.0885 ± 0.0089. It also gave an IRF reporter ([2]; agonist: 3'3'-cGAMP 10 ug/mL) of 0.0157 ± 0.0014, an IRF reporter ([2]; agonist: LPS 0.1 ug/mL) of 0.116 ± 0.081 and an IRF reporter ([2]; agonist: MPLA […]) of 0.071 ± 0.039. For the same molecule, the viability score [3] was 0.381 (inactive).

`O=C(NCCN1CCOCC1)c1ccc(Cl)nc1` gave an NF-kB reporter [1, 4] of 0.917 ± 0.17, an NF-kB reporter ([1]; agonist: LPS 0.1 ug/mL) of 1.15 ± 0.13 and an NF-kB reporter ([1]; agonist: MPLA […]) of 0.995 ± 0.1. The IRF reporter ([2]; agonist: 3'3'-cGAMP 10 ug/mL) was 0.987 ± 0.026, the IRF reporter ([2]; agonist: LPS 0.1 ug/mL) was 1.12 ± 0.21 and the IRF reporter ([2]; agonist: MPLA […]) was 1.09 ± 0.13. For the same molecule, the viability score [3] was 0.972 (active).

`Cc1ccc(-c2nn(-c3ccccc3)cc2C=C2C(=O)NC(=S)NC2=O)o1` gave an NF-kB reporter [1, 4] of 1.03 ± 0.3, an NF-kB reporter ([1]; agonist: LPS 0.1 ug/mL) of 1.01 ± 0.11 and an NF-kB reporter ([1]; agonist: MPLA […]) of 0.898 ± 0.071. For the same molecule, the IRF reporter ([2]; agonist: 3'3'-cGAMP 10 ug/mL) was 0.968 ± 0.057, the IRF reporter ([2]; agonist: LPS 0.1 ug/mL) was 1.27 ± 0.2 and the IRF reporter ([2]; agonist: MPLA […]) was 1.25 ± 0.13. For the same molecule, the viability score [3] was 1 (active).

For `Cc1c(NN=C2C(=O)NC(=O)NC2=O)c(=O)n(-c2ccccc2)n1C`, the NF-kB reporter [1, 4] was 1.02 ± 0.1, the NF-kB reporter ([1]; agonist: LPS 0.1 ug/mL) was 1.03 ± 0.086 and the NF-kB reporter ([1]; agonist: MPLA […]) was 0.958 ± 0.042. For the same molecule, the IRF reporter ([2]; agonist: 3'3'-cGAMP 10 ug/mL) was 0.951 ± 0.13, the IRF reporter ([2]; agonist: LPS 0.1 ug/mL) was 1.08 ± 0.096 and the IRF reporter ([2]; agonist: MPLA […]) was 0.932 ± 0.14. The viability score [3] was 0.999 (active).
